In the supplement of paper PMC10849652:
Targets with a hit are over-represented here; the source holds about 7,900 in all. About 0.6% of all pairs of compound and target were hits. Values without a mark were called inactive.

Columns and labels:
Assay in all cases: log2 fold change, soluble protein after heating vs DMSO (PISA); higher = thermal stabilisation; K562 cells, 10 uM, 30 min; active = over 0.2 and 3.5 SD of the protein, either way, in both replicates (recomputed)
[1] = compound: COC1=CC=C(C=C1)CN2C=CC3=C2C=C(C=C3)C(=O)NO
Method in brief: (§1)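 K562 cells (2×10^6 cells/mL) were treated with 10 μM compound for 30 min, and aliquots were heated for 3 min over 48°C-58°C. Pooled aliquots were extracted in PBS with 0.5% NP-40 at 4°C, and the supernatant after 21,000xg for 90 min was measured by TMTpro 16plex LC-MS/MS with channel sums equalised. Reported thermal stability, relative to control samples and from duplicates, is a log2 fold change.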

filanesib = compound: CON(C)C(=O)N1N=C(c2cc(F)ccc2F)S[C@@]1(CCCN)c1ccccc1 [filanesib]
Method in brief: as §1

zotarolimus = compound: CO[C@H]1C[C@@H]2CC[C@@H](C)[C@@](O)(O2)C(=O)C(=O)N2CCCC[C@H]2C(=O)O[C@H]([C@H](C)C[C@@H]2CC[C@H](n3cnnn3)[C@H](OC)C2)CC(=O)[C@H](C)/C=C(\C)[C@@H](O)[C@@H](OC)C(=O)[C@H](C)C[C@H](C)/C=C/C=C/C=C/1C [zotarolimus]
Method in brief: as §1

idasanutlin = compound: COc1cc(C(=O)O)ccc1NC(=O)[C@@H]1N[C@@H](CC(C)(C)C)[C@](C#N)(c2ccc(Cl)cc2F)[C@H]1c1cccc(Cl)c1F [idasanutlin]
Method in brief: as §1

alisertib = compound: COc1cc(Nc2ncc3c(n2)-c2ccc(Cl)cc2C(c2c(F)cccc2OC)=NC3)ccc1C(=O)O [alisertib]
Method in brief: as §1

[2] = compound: COc1cc2nc(-c3cc(F)ccc3O)nc(N[C@@H]3CNC[C@H]3C(C)(C)O)c2cc1OC
Method in brief: as §1

gefitinib = compound: COc1cc2ncnc(Nc3ccc(F)c(Cl)c3)c2cc1OCCCN1CCOCC1 [gefitinib]
Method in brief: as §1

[3] = compound: COc1cccc2cc(-c3nc([C@H]4CC[C@H](C(=O)O)CC4)n4ncnc(N)c34)[nH]c12
Method in brief: as §1

lapatinib = compound: CS(=O)(=O)CCNCc1ccc(-c2ccc3ncnc(Nc4ccc(OCc5cccc(F)c5)c(Cl)c4)c3c2)o1 [lapatinib]
Method in brief: as §1

pictilisib = compound: CS(=O)(=O)N1CCN(Cc2cc3nc(-c4cccc5[nH]ncc45)nc(N4CCOCC4)c3s2)CC1 [pictilisib]
Method in brief: as §1

Sequence of UniProt O00220 (O00220 whole entry, looked up): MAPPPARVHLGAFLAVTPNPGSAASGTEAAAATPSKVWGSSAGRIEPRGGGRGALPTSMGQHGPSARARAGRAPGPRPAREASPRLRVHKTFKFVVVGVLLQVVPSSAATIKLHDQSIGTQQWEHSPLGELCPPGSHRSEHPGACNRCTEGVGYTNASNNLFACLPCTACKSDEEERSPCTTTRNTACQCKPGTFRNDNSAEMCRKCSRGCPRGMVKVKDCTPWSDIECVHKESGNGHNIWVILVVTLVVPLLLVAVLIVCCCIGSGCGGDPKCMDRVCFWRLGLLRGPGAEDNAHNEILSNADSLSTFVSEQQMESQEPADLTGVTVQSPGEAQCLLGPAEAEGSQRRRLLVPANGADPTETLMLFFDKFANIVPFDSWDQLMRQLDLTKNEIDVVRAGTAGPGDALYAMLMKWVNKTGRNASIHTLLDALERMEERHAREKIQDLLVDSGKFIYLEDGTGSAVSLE
Sequence of UniProt Q7Z7E8 (Q7Z7E8 whole entry, looked up): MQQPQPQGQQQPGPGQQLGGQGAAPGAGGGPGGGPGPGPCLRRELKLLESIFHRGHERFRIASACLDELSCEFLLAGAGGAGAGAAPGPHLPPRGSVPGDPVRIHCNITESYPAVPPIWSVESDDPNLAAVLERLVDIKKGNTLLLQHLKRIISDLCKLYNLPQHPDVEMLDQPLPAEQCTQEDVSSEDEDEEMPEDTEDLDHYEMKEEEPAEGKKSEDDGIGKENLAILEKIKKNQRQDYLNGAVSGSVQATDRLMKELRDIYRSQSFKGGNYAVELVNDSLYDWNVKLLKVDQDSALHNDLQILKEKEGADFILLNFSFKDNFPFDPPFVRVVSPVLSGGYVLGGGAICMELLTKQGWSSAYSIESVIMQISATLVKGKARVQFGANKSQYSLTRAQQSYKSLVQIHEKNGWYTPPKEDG
Sequence of UniProt Q9UL33 (Q9UL33 whole entry, looked up): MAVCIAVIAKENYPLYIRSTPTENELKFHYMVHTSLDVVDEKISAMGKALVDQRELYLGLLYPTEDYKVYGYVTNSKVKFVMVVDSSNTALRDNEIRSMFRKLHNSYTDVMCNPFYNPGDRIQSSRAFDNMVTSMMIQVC
Sequence of UniProt Q93008 (Q93008 whole entry, looked up): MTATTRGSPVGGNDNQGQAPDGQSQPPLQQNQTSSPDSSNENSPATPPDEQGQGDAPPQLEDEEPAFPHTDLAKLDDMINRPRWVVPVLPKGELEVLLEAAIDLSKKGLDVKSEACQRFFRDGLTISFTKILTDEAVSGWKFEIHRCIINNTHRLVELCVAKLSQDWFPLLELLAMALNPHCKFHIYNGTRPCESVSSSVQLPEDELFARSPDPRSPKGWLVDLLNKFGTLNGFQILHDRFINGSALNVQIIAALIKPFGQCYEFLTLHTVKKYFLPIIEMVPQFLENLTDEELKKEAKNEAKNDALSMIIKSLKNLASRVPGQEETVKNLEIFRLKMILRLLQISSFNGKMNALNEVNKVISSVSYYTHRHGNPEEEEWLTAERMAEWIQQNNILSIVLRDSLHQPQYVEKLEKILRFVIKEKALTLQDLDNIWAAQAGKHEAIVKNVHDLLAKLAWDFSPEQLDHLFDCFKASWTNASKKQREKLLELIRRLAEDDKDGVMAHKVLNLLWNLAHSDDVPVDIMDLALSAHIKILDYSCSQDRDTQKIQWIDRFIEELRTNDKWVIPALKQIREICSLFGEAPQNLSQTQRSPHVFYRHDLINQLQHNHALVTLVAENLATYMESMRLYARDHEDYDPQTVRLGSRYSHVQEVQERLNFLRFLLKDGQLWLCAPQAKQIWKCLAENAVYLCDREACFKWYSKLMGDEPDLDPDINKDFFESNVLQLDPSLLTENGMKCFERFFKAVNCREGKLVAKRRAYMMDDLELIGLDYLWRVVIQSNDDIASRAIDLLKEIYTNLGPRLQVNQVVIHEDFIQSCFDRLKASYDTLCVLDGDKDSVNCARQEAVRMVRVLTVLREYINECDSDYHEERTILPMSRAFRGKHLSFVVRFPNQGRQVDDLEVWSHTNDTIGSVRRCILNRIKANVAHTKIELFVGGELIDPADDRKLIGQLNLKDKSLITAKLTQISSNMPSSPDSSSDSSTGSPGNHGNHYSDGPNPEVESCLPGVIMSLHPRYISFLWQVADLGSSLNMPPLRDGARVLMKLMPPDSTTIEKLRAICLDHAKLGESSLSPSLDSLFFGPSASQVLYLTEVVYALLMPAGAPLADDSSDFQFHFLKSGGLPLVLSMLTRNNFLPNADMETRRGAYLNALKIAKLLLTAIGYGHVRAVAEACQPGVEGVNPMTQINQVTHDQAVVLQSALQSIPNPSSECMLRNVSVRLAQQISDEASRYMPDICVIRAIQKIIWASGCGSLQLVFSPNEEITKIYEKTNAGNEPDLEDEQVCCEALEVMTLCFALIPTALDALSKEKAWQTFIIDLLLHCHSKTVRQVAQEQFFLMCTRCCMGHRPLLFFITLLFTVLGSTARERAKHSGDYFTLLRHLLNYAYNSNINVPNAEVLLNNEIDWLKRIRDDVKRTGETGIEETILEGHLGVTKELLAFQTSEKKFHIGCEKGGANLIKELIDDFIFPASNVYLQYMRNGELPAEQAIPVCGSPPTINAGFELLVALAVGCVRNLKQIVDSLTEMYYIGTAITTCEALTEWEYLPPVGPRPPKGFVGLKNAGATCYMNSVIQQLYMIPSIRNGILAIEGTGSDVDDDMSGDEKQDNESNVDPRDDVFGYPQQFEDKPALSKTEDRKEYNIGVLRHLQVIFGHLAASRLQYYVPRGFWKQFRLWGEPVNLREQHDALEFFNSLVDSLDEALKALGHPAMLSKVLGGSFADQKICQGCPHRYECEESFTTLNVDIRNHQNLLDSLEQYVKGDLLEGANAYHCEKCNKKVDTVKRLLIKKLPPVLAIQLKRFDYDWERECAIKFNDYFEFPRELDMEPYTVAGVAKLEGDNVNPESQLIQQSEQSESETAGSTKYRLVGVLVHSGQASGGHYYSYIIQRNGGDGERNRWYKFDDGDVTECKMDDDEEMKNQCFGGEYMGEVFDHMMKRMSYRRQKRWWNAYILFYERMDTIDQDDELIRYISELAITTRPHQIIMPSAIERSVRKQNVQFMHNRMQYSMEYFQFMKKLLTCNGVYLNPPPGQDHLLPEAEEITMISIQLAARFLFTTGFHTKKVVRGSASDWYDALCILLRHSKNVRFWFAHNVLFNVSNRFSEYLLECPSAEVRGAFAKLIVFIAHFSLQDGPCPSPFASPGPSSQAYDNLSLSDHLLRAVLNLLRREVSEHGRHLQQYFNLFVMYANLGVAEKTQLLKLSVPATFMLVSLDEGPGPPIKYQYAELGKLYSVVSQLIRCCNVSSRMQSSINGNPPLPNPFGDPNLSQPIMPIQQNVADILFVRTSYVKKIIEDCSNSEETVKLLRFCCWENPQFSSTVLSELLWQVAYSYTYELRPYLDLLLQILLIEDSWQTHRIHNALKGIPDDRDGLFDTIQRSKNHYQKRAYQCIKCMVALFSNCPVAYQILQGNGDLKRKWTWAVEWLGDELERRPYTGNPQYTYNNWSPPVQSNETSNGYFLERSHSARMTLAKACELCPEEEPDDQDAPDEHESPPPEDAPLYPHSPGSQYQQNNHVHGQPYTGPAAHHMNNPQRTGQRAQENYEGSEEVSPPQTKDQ
Sequence of UniProt P26368 (P26368 whole entry, looked up): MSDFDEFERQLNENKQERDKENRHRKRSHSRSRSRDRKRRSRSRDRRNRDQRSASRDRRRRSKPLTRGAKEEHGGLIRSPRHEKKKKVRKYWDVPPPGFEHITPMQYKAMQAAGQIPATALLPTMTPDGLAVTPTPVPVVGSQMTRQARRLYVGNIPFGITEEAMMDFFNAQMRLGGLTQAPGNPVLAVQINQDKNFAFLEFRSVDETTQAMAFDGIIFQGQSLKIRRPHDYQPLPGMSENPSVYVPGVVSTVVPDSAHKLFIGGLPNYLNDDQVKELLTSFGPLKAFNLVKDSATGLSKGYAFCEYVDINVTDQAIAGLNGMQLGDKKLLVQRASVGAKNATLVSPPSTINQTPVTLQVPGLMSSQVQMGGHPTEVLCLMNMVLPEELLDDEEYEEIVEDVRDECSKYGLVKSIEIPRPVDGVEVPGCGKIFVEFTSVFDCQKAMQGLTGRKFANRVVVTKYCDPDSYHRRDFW
Sequence of UniProt O14787 (O14787 whole entry, looked up): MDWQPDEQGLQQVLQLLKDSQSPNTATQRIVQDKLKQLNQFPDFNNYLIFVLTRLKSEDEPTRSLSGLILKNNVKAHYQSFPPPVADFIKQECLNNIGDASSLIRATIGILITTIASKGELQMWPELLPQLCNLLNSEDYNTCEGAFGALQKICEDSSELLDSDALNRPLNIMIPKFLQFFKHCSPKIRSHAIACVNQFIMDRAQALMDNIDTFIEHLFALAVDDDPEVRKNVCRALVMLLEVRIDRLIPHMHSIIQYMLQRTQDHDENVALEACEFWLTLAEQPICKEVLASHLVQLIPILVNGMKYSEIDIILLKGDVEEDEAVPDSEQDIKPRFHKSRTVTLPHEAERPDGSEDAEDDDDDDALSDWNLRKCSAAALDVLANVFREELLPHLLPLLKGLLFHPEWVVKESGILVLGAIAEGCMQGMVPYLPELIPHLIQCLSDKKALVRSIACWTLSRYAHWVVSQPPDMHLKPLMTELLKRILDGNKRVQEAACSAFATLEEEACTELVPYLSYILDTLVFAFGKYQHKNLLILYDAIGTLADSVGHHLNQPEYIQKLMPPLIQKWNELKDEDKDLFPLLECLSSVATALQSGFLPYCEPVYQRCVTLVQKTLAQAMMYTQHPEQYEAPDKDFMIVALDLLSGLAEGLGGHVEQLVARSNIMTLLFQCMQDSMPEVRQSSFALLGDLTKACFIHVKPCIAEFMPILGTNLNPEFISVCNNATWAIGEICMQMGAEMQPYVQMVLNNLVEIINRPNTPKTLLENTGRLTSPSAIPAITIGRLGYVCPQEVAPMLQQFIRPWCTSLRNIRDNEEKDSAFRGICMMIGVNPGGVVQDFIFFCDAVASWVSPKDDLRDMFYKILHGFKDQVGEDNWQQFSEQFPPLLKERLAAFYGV
Sequence of UniProt P61960 (P61960 whole entry, looked up): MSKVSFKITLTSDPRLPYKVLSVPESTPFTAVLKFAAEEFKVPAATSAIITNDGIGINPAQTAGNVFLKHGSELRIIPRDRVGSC

Row | Target | log2 fold change [1] | log2 fold change (filanesib) | log2 fold change (zotarolimus) | log2 fold change (idasanutlin) | log2 fold change (alisertib) | log2 fold change [2] | log2 fold change (gefitinib) | log2 fold change [3] | log2 fold change (lapatinib) | log2 fold change (pictilisib)
1 | TNFRSF10A (UniProt O00220) | -0.046 | 0.028 | -0.035 | 0.058 | -0.021 | 0.024 | -0.012 | -0.002 | -0.073 | 0.304 (active)
2 | TMEM9 (UniProt Q9P0T7) | -0.085 | -0.078 | 0.081 | 0.006 | -0.081 | -0.178 | -0.007 | 0.052 | 0.04 | 0.036
3 | TTC38 (UniProt Q5R3I4) | -0.067 | -0.023 | 0.034 | -0.093 | 0.065 | 0.081 | 0.013 | -0.003 | -0.054 | -0.041
4 | UFM1 (UniProt P61960) | 0.048 | -0.08 | -0.139 | 0.28 | -0.001 | 0.01 | 0.069 | 0.055 | -0.002 | –
5 | WDR43 (UniProt Q15061) | -0.014 | -0.019 | -0.017 | -0.072 | -0.061 | 0.058 | -0.006 | 0.042 | -0.025 | 0.06
6 | UCHL5 isoform 3 (UniProt Q9Y5K5) | 0.229 | -0.13 | 0.227 | 0.057 | 0.072 | 0.036 | -0.04 | 0.16 | -0.07 | –
7 | TMEM214 (UniProt Q6NUQ4) | -0.003 | 0.185 | -0.013 | -0.045 | -0.041 | 0.282 (active) | -0.012 | -0.111 | 0.046 | -0.055
8 | TP53BP1 isoform 2 (UniProt Q12888) | 0.006 | 0.059 | 0.054 | 0.04 | 0.046 | -0.089 | -0.014 | -0.041 | 0.028 | 0
9 | U2AF2 (UniProt P26368) | 0.038 | 0.071 | 0.018 | 0.042 | -0.089 | 0.014 | 0.028 | 0.074 | -0.013 | 0.013
10 | UBE4A isoform 2 (UniProt Q14139) | 0.037 | -0.023 | -0.003 | 0.008 | -0.003 | -0.024 | -0.056 | -0.073 | 0.022 | 0.016
11 | TNPO2 (UniProt O14787) | -0.022 | -0.005 | 0.065 | -0.194 | -0.071 | -0.069 | 0.027 | -0.038 | -0.048 | -0.076
12 | WDR4 (UniProt P57081) | 0.017 | -0.022 | 0.004 | -0.096 | -0.059 | -0.058 | -0.01 | 0.049 | 0.206 | 0.131
13 | USP9X (UniProt Q93008) | -0.02 | -0.017 | 0.018 | -0.096 | -0.02 | 0.029 | -0.007 | -0.008 | -0.027 | -0.033
14 | WBP4 (UniProt O75554) | 0.001 | -0.082 | -0.025 | 0.022 | -0.042 | -0.009 | 0.014 | -0.003 | 0.05 | -0.139
15 | WDR61 (UniProt Q9GZS3) | -0.121 | -0.031 | 0.008 | -0.05 | -0.082 | 0.14 | -0.035 | 0.065 | -0.104 | 0.042
16 | TRAPPC2L (UniProt Q9UL33) | -0.102 | -0.05 | 0.098 | -0.026 | -0.029 | 0.03 | 0 | -0.062 | 0.088 | -0.018
17 | TRAPPC6B (UniProt Q86SZ2) | 0.055 | -0.023 | 0.012 | -0.023 | -0.009 | -0.003 | 0.042 | 0.028 | 0.019 | 0.02
18 | USP24 (UniProt Q9UPU5) | -0.03 | -0.179 | 0.397 (active) | -0.342 (active) | -0.008 | 0.116 | 0.099 | 0.385 (active) | 0.019 | 0.258
19 | VPS28 (UniProt Q9UK41) | -0.17 | -0.061 | 0.008 | -0.076 | 0.07 | 0.038 | 0.027 | 0.033 | 0.023 | 0.059
20 | VPS41 (UniProt P49754) | 0.004 | -0.085 | 0.015 | -0.068 | 0.038 | -0.032 | -0.002 | -0.063 | 0.008 | -0.028
21 | TXNIP (UniProt Q9H3M7) | -0.013 | -0.148 | 0.172 | 0.035 | -0.198 | -0.074 | 0.002 | -0.119 | 0.228 | 0.142
22 | TMEM179B (UniProt Q7Z7N9) | -0.019 | -0.162 | -0.205 | 0.088 | -0.007 | -0.03 | 0.039 | 0.175 | 0.032 | 0.036
23 | TMEM177 (UniProt Q53S58) | -0.037 | -0.115 | 0.019 | -0.077 | -0.199 | -0.154 | 0.077 | 0.086 | -0.016 | 0.151
24 | TOM1 isoform 2 (UniProt O60784) | -0.118 | -0.031 | -0.001 | 0.056 | -0.002 | -0.039 | -0.031 | 0 | 0.014 | -0.154
25 | WDR41 (UniProt Q9HAD4) | 0.025 | -0.154 | -0.007 | -0.031 | -0.072 | -0.254 | -0.002 | 0.014 | 0.049 | -0.056
26 | UBA1 (UniProt P22314) | 0.029 | -0.077 | -0.021 | -0.014 | 0.05 | 0.047 | 0.05 | -0.053 | -0.06 | -0.019
27 | UBE2Q1 (UniProt Q7Z7E8) | -0.09 | -0.042 | 0.022 | 0.006 | -0.055 | 0.012 | -0.02 | -0.044 | 0.01 | 0.039
28 | VPS37A (UniProt Q8NEZ2) | -0.046 | -0.011 | 0.107 | 0.002 | -0.054 | 0.001 | 0.05 | 0.024 | -0.035 | 0.058
29 | UBA6 | 0.021 | -0.01 | 0.051 | -0.016 | -0.04 | -0.031 | 0.029 | -0.069 | 0.022 | 0.004
30 | TXNL4B (UniProt Q9NX01) | 0.011 | -0.034 | -0.008 | -0.147 | 0.097 | 0.106 | 0.042 | -0.064 | -0.003 | -0.003
